Dicer inh – inhibitors of Dicer pre-microRNA processing, primary screen, biochemical, cat-ELCCA, chemiluminescence; z-score at 25 µM; cat-ELCCA pre-miR-21 Dicer processing; stronger effect = higher value; 47,000 tested, 6% active; in the data active = z-score above about 3, passing the limit was not always enough;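 note: plate controls were vehicle for no effect and no enzyme for full effect; higher signal means more uncleaved substrate so more Dicer inhibition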
Active calls of the source: *; ! = not active in a repeat. Only a selection was taken, and hits are over-represented in it overall.

SMILES	Dicer inh
COc1ccc(C2CC(C(F)(F)F)n3ncc(C(N)=O)c3N2)cc1 (stereo unspecified)	0.95
Cc1[nH]nc(-c2ccc(O)c(C)c2O)c1Oc1ccccc1	3.1*
COc1ccc(C2C(C(=O)c3cccs3)=C(O)C(=O)N2Cc2cccnc2)cc1 (stereo unspecified)	-3
Cc1nc(N2CCN(Cc3ccc4c(c3)OCO4)CC2)[nH]c(=O)c1C	3.2*
CCOC(=O)c1c(NC(=O)c2ccco2)sc2c1CCC(CC)C2 (stereo unspecified)	-3.1
O=C(c1cnn2c1NC(c1ccc(Br)cc1)CC2C(F)(F)F)N1CCOCC1 (stereo unspecified)	4.2*
CNC(=S)N(CCS(=O)(=O)c1ccc(Cl)cc1)Cc1cccs1	3.2*
O=C(c1ccc(Cl)cc1)c1coc2c1cc(O)c1ccccc12	-1.2
COC(=O)c1nc2nc(C)cc(C)n2n1	2.8
CC(C)Nc1c(-c2ccccc2)oc2ccc(C(=O)O)cc2c1=O	-1.3
CC(C)CNS(=O)(=O)c1cccc2c(N)cccc12	-2.1
CCCCOC(=O)Nc1ccc(N(CC)CC)cc1	2
CC(=O)/C(N=Nc1ccc2c(c1)OCO2)=C(\C)O	1.3
Cn1cnc([N+](=O)[O-])c1N1CCC(C(N)=O)CC1	-1.6
CCOC(=O)c1cc(-c2ccc(Cl)cc2)oc1C	-1.4
Cc1ccc(C(=O)CC(=O)c2ccc(Cl)cc2)c(O)c1	4.4*
C/C(O)=C(\N=O)C(=O)Nc1ccccc1	-0.95
CCOc1nc(-c2ccc(Cl)cc2)ccc1-c1noc(-c2ccncc2)n1	1.2
COc1ccccc1-n1cnc2cc(Nc3nnc(C)c4ccccc34)ccc21	-0.27
C[C@H](NS(=O)(=O)c1ccc(F)cc1)C(=O)O	5.3*
O=c1oc(-c2ccccc2)nc2sc3c(c12)CCCCC3	3.1*
CCOC(=O)c1ccc(NC(=S)N/N=C/c2ccccc2Cl)cc1	9.9
O=S(=O)(c1ccccc1)N1CCSC1c1ccc(Cl)cc1 (stereo unspecified)	-1
CC(C)(C)c1cc2nc(C(F)(F)F)cc(Oc3ccc(Cl)cc3)n2n1	-0.68
Clc1ccccc1CNc1nc2ccccc2n1CCN1CCCCC1	2.6
SMILES	Dicer inh
O=C1C2C3c4ccccc4C(c4ccccc43)C2C(=O)N1CCO (stereo unspecified)	4.6*
Cc1ccc2c(c1)C(O)(CC(=O)c1ccc(Cl)cc1)C(=O)N2 (stereo unspecified)	-0.18
Clc1ccc2c(c1)C1CC(c3ccccc3)=NN1C(c1ccncc1)O2 (stereo unspecified)	15*
COc1ccc(C2CC(=O)C3=C(C2)Nc2ccccc2NC3c2ccc(F)cc2)cc1 (stereo unspecified)	1.6
Cn1c(N)c(C(=O)N/N=C/c2ccccc2)sc1=S	-0.88
CC1(C)Cc2c(C#N)c(SCCOc3ccccc3)nc(N3CCOCC3)c2CO1	-0.13
Cc1ccc(=O)n(Cc2ccccc2C)n1	-0.51
CCCN1C(=O)C(=O)c2ccccc21	-0.36
Cc1cc(C)n(C(=O)CN2C(=O)C3CCCCC3C2=O)n1 (stereo unspecified)	4.8
CCCSc1nc2ccccc2n1CC(=O)O	-2
O=C(O)c1[nH]c2ccc([N+](=O)[O-])cc2c1-c1ccccc1	0.06
COC(=O)c1sc(C(C)(C)C)cc1NC(=O)NC(=O)c1ccccc1Cl	0.94
COc1ccc(/C=C2/NC(=S)NC2=O)c(Cl)c1OC	-0.81
COc1cc2c(cc1OC)C(C)N(C(=O)Nc1ccc(OC)c(OC3CCCC3)c1)CC2 (stereo unspecified)	-0.25
O=C(Nc1ccc(Cl)cc1)c1cncc(C#Cc2ccccc2)c1	2
O=C(NC1CCCCC1)n1c(=S)oc2cc(Cl)ccc21	2
Cn1c(/C=C/c2ccc3c(c2)OCO3)nc2ccccc2c1=O	6.2*
Cc1ncc(COn2c(-c3ccccc3)nc3ccccc3c2=O)c(CO)c1O	0.84
CCOC(=O)c1nnn2c1nc(Sc1nc3ccccc3o1)c1ccccc12	-0.99
CCOC(=O)c1c(SC)nc2c(Cl)cccc2c1N(C)CCO	-5.7
C/C(=N\OC(=O)c1ccc(Cl)cc1)c1ccn(S(=O)(=O)c2ccc(Cl)cc2)c1	11*
CC(C)Sc1sc(C(=O)O)c(-c2ccc(Cl)cc2)c1C#N	4.1*
C=CCSc1nnnn1-c1c(C)cc(C)cc1C	0.43
c1cc2c3c(cccc3c1)-c1nc3ccccc3nc1-2	-0.43
CC(=Nc1ccc(Cl)cc1)c1ccsc1	0.26
SMILES	Dicer inh
Cc1ccc(C(=O)NC2(NCCc3ccc(Cl)cc3)C(=O)c3ccccc3C2=O)cc1	1.8
CCOC(=O)c1c(NC(=O)CCC(=O)O)sc(C)c1C	2.1
COC(=O)C1=C(C)NC2=C(C(=O)c3ccccc32)C1c1ccc(OCC(=O)O)cc1 (stereo unspecified)	0.86
O=C(NC(CO)C(=O)O)c1ccccc1 (stereo unspecified)	2.1
CN(C)c1ccc(-c2nc3cc(N)ccc3o2)cc1	3.4*
Cc1csc(-c2noc(-c3ccc(C(C)(C)C)cc3)n2)c1Cl	-1.3
O=C(NCC1CCCO1)N1CCOCC1 (stereo unspecified)	-0.5
CSc1nnc2c(n1)OC(c1ccc(C(=O)O)cc1)Nc1ccc(Br)cc1-2 (stereo unspecified)	0.21
Cc1nc(C(F)(F)F)nc(Sc2ccc(Cl)cc2)c1C	-2
O=C(Nc1sc2c(c1C(=O)Nc1ccccc1)CCCCC2)c1cccs1	1.5
CCOC(=O)c1cnn(C(=O)Cc2ccsc2)c1N	-1.5
COc1ccc(CNc2ncc(-c3ccc(Br)cc3)n2C)cc1OC	-0.09
CCOc1ccccc1C1C(C#N)=C(C)NC2=C1C(=O)CC(c1ccc(Cl)cc1)C2 (stereo unspecified)	-0.83
CCC(C)OC(=O)Cn1nnc2sc3c(c2c1=O)CCC(C)C3 (stereo unspecified)	2
O=C(Nc1nc(-c2ccc(F)c(F)c2)cs1)Nc1ccc(Cl)cc1Cl	1.5
COC(=O)c1ccc(C(=O)OC)nc1	3.9*
COc1ccc(NCC(O)Cn2c3ccccc3c3ccccc32)c(OC)c1 (stereo unspecified)	0.29
O=C(NCc1ccccc1)C1CCC(C(=O)NCc2ccccc2)N1 (stereo unspecified)	-0.39
CC(c1ccccc1)N1C(=O)CSC1=S (stereo unspecified)	-1.5
O=C(Nc1nc(-c2ccccc2)ns1)c1ccc(Br)cc1	0.36
CC1=C(C(=O)OCC(C)C)C(c2cccc(F)c2)C2=C(CC(c3ccccc3)CC2=O)N1 (stereo unspecified)	1.1
C=CCOC(=O)C1=C(C)NC2=C(C(=O)CC(C)(C)C2)C1c1cccc(OC)c1OC (stereo unspecified)	-0.59
O=C(NCc1ccc2c(c1)OCO2)Nc1ccc(OCc2ccccc2)cc1	0.45
Nc1n[nH]c(-c2ccccc2)c1-c1ccccc1	3.5*
C/C(=N\N=C(/C)c1ccc(F)cc1)c1ccc(F)cc1	-5.3
SMILES	Dicer inh
COc1ccccc1C1Nc2ccccc2-c2cc(C)nn21 (stereo unspecified)	0.8
COc1cccc(NC(=S)NNC(=O)c2ccc(N(C)C)cc2)c1	1.6
CCOC(=O)c1sc(S(C)=O)c2c1CC(c1ccccc1)CC2=O (stereo unspecified)	1.6
CN1C(=O)C2(/C(=C(/O)c3ccccc3)C(=O)C(=O)N2CCN2CCOCC2)c2ccccc21 (stereo unspecified)	5.4*
COC(=O)Oc1ccc2c(=O)c(Oc3ccccc3Cl)coc2c1	0.07
O=c1[nH]c2cc(Cl)ccc2c(-c2ccccc2)c1Sc1ccccn1	-0.62
Nc1sc(-c2ccccc2)cc1C(=O)N/N=C/c1ccncc1	-2.9
COC(=O)C1=C(C)NC2=C(C(=O)CC(C)(C)C2)C1c1ccccn1 (stereo unspecified)	0.16
OCCNc1ncnc2c1c(-c1ccccc1)c(-c1ccccc1)n2Cc1ccco1	5.9*
C/C(=N\Nc1ccc(F)cc1F)c1sc(CCn2cccc(C(F)(F)F)c2=O)nc1C	0.05
O=C(Nc1cc(C(F)(F)F)ccc1Cl)C(Cl)Cl	5*
Oc1ccc(Cl)cc1-c1csnn1	0.76
Fc1ccccc1CN1CCN(Cc2c[nH]c3ccccc23)CC1	3.7*
O=C(O)C1c2ccccc2-c2ccccc21	-0.59
COC(=O)c1cc(/C=N/NS(=O)(=O)c2ccc(C)cc2)cn1C	-2.3
O=S(=O)(CCO/N=C/c1ccco1)c1ccc(Cl)cc1	-1.8
FC(F)(F)c1cc(-c2cccc(Br)c2)nc2ncnn12	3.9*
CCc1nnc(NC(=S)NC(=O)c2ccccc2)s1	-0.73
COC(=O)c1cc(S(=O)(=O)n2nc(C)cc2C)c(N2CCCC2)cc1N1CCCC1	1.1

Screens deposited in PubChem by Center for Chemical Genomics, University of Michigan.
